Data from PubChem BioAssay.
Unmarked numbers belong to inactive results. Calls of active or inactive are those of the source.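 The calls were made as follows, unless noted: active = compounds lowering colon cancer cell viability after pretreatment blocking the GSK3B kinase; inactive = the rest.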

Test: stimulators of insulin release from INS-1E, primary screen, cell-based, 5 mM glucose, NPC library (AID 1117329;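 active = compound raises insulin release from rat beta cells at 5 mM glucose, no numeric limit stated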; also: reference of the scale not given here)
Conditions: rat INS-1E insulin secretion, at 10 µM, hits give high values

Row | Structure (SMILES) | insulin secretion stimulation
1 | CC(O)CCCCn1c(=O)c2c(ncn2C)n(C)c1=O (stereo not drawn) | 3.75%
2 | O=C(O)C(Cc1cc(I)c(O)c(I)c1)c1ccccc1 (stereo not drawn) | -0.6%
3 | CCC(C(=O)O)c1ccc(N2Cc3ccccc3C2=O)cc1 (stereo not drawn) | 1.25%
4 | O=C(N/N=C/c1ccccc1O)c1ccncc1 | -1.6%
5 | CC12CCC(C[N+](C)(CCC[N+](C)(C)C)C1)C2(C)C (stereo not drawn) | -2.5%
6 | CC1(C)OC[C@@H](COC(=O)CCc2ccc(OC[C@@H](O)CNCCNC(=O)N3CCOCC3)cc2)O1 | 4%
7 | O=C(Nc1ncc([N+](=O)[O-])s1)c1cccs1 | -0.4%
8 | COc1cc(NS(=O)(=O)c2ccc(N)cc2)nc(C)n1 | 2.8%
9 | Cc1ccc(S(=O)(=O)NC(=O)NC2CCCCC2)cc1 | 26.7% (active)
10 | C=CCOc1cc(Cl)ccc1C(=O)NCCN(CC)CC | 16.7%
11 | COc1cc(/C=C/C(=O)O[C@H]2CC[C@]34C[C@]35CC[C@]3(C)[C@@H]([C@H](C)CCC=C(C)C)CC[C@@]3(C)[C@@H]5CC[C@H]4C2(C)C)ccc1O | 7.6%
12 | C[C@@H](O)[C@H](N)C(=O)O | -1.9%
13 | CCOc1ccccc1O[C@H](c1ccccc1)[C@H]1CNCCO1 | 5.4%
14 | O=C(/C=C/c1ccccc1)OCc1ccccc1 | -0.1%
15 | CN[C@H](CC(C)C)C(=O)N[C@H]1C(=O)N[C@@H](CC(N)=O)C(=O)N[C@H]2C(=O)N[C@H]3C(=O)N[C@H](C(=O)N[C@H](C(=O)O)c4cc(O)cc(O)c4-c4cc3ccc4O)[C@H](O)c3ccc(c(Cl)c3)Oc3cc2cc(c3O[C@@H]2OC(CO)[C@@H](O)[C@H](O)[C@@H]2O[C@H]2C[C@](C)(N)[C@H](O)[C@H](C)O2)Oc2ccc(cc2Cl)[C@H]1O (stereo partly drawn) | -0.1%
16 | O=C(OCC(O)CO)c1ccccc1Nc1ccnc2c(C(F)(F)F)cccc12 (stereo not drawn) | -0.3%
17 | CCN1CCCC1=O | 2.6%
18 | NC(=O)NC1N=C([O][Al])NC1=O (stereo not drawn) | 0.3%
19 | CC1CCCCN1CCCOC(=O)c1ccc(OC2CCCCC2)cc1 (stereo not drawn) | 12.4%
20 | NC[C@H]1O[C@H](O[C@H]2[C@@H](O)[C@@H](O[C@H]3O[C@H](CO)[C@@H](O)[C@H](N)[C@@H]3O)[C@H](N)C[C@@H]2N)[C@H](N)C[C@H]1O | -1.2%

Row | Structure (SMILES) | insulin secretion stimulation
21 | O=P(O)(O)C(Sc1ccc(Cl)cc1)P(=O)(O)O | 3.9%
22 | Cc1onc(-c2c(Cl)cccc2Cl)c1C(=O)Cl | 1.5%
23 | Cc1cccc(N(C)C(=S)Oc2ccc3c(c2)CCC3)c1 | 3.9%
24 | CCCCCCCCCCCCCCCCCCO | -1.7%
25 | Oc1ccc(Cl)cc1Sc1cc(Cl)ccc1O | 4.5%
26 | CC1CN(c2cc3c(cc2F)c(=O)c(C(=O)O)cn3-c2ccc(F)cc2F)CCN1 (stereo not drawn) | 2.1%
27 | CCCCCCCCCCCCCCCC(=O)OC(C)C | 2.3%
28 | CC(=O)Oc1ccc(C2(c3ccc(OC(C)=O)cc3)Oc3ccccc3NC2=O)cc1 | 19.9%
29 | CC(=O)Nc1ccn(C2COC(COC(=O)c3ccccc3)O2)c(=O)n1 (stereo not drawn) | 1%
30 | CCc1cc(S(=O)(=O)O)c2cc(C(C)C)cccc1-2 | 0.1%
31 | CCCc1ncc(C(=O)O)s1 | 4.2%
32 | CN1C(CSCC(F)(F)F)Nc2cc(Cl)c(S(N)(=O)=O)cc2S1(=O)=O (stereo not drawn) | 6.7%
33 | CCCCCC[C@@H](CCC)C(=O)O | 0.3%
34 | Cc1ccccc1C(=O)Nc1ccc(C(=O)N2CCCC(N(C)C)c3ccccc32)cc1 (stereo not drawn) | 2.4%
35 | Cn1c(=O)c2[nH]c(Br)nc2n(C)c1=O | 0.9%
36 | CN1CC(=O)NC1=N | 4.1%
37 | C=CCN1CCc2nc(N)sc2CC1 | -0.5%
38 | CO/N=C(\C(=O)O)c1csc(NC(=O)CCl)n1 | 1.4%
39 | Cc1cc(CC(=O)O)c(C)n1-c1ccc(Cl)cc1 | 2.3%

Test: growth inhibition of GSK3B-pretreated HCT116 cells – cell-based, CellTiter-Glo, 0.2 to 20 µM (AID 1117336)
Conditions: HCT116 viability after GSK3B inhibitor, at 20 µM, hits give high values

Row | Structure (SMILES) | viability decrease
40 | CC(O)CCCCn1c(=O)c2c(ncn2C)n(C)c1=O (stereo not drawn) | 15.3%
41 | O=C(O)C(Cc1cc(I)c(O)c(I)c1)c1ccccc1 (stereo not drawn) | 36.8%
42 | CCC(C(=O)O)c1ccc(N2Cc3ccccc3C2=O)cc1 (stereo not drawn) | 15.4%
43 | O=C(N/N=C/c1ccccc1O)c1ccncc1 | 94.3% (active)
44 | CC12CCC(C[N+](C)(CCC[N+](C)(C)C)C1)C2(C)C (stereo not drawn) | -7.9%
45 | CC1(C)OC[C@@H](COC(=O)CCc2ccc(OC[C@@H](O)CNCCNC(=O)N3CCOCC3)cc2)O1 | -3.9%
46 | O=C(Nc1ncc([N+](=O)[O-])s1)c1cccs1 | 45.8%
47 | COc1cc(NS(=O)(=O)c2ccc(N)cc2)nc(C)n1 | -0.6%
48 | Cc1ccc(S(=O)(=O)NC(=O)NC2CCCCC2)cc1 | -13%
49 | C=CCOc1cc(Cl)ccc1C(=O)NCCN(CC)CC | 11%
50 | COc1cc(/C=C/C(=O)O[C@H]2CC[C@]34C[C@]35CC[C@]3(C)[C@@H]([C@H](C)CCC=C(C)C)CC[C@@]3(C)[C@@H]5CC[C@H]4C2(C)C)ccc1O | 2.6%
51 | C[C@@H](O)[C@H](N)C(=O)O | -7.25%
52 | CCOc1ccccc1O[C@H](c1ccccc1)[C@H]1CNCCO1 | -2.9%
53 | O=C(/C=C/c1ccccc1)OCc1ccccc1 | -14.9%
54 | CN[C@H](CC(C)C)C(=O)N[C@H]1C(=O)N[C@@H](CC(N)=O)C(=O)N[C@H]2C(=O)N[C@H]3C(=O)N[C@H](C(=O)N[C@H](C(=O)O)c4cc(O)cc(O)c4-c4cc3ccc4O)[C@H](O)c3ccc(c(Cl)c3)Oc3cc2cc(c3O[C@@H]2OC(CO)[C@@H](O)[C@H](O)[C@@H]2O[C@H]2C[C@](C)(N)[C@H](O)[C@H](C)O2)Oc2ccc(cc2Cl)[C@H]1O (stereo partly drawn) | -6.3%
55 | O=C(OCC(O)CO)c1ccccc1Nc1ccnc2c(C(F)(F)F)cccc12 (stereo not drawn) | -37%
56 | CCN1CCCC1=O | 18.7%
57 | NC(=O)NC1N=C([O][Al])NC1=O (stereo not drawn) | 13.8%
58 | CC1CCCCN1CCCOC(=O)c1ccc(OC2CCCCC2)cc1 (stereo not drawn) | 21.7%
59 | NC[C@H]1O[C@H](O[C@H]2[C@@H](O)[C@@H](O[C@H]3O[C@H](CO)[C@@H](O)[C@H](N)[C@@H]3O)[C@H](N)C[C@@H]2N)[C@H](N)C[C@H]1O | -19.7%

Row | Structure (SMILES) | viability decrease
60 | O=P(O)(O)C(Sc1ccc(Cl)cc1)P(=O)(O)O | -2.7%
61 | Cc1onc(-c2c(Cl)cccc2Cl)c1C(=O)Cl | -3.8%
62 | Cc1cccc(N(C)C(=S)Oc2ccc3c(c2)CCC3)c1 | 33.9%
63 | CCCCCCCCCCCCCCCCCCO | -15.2%
64 | Oc1ccc(Cl)cc1Sc1cc(Cl)ccc1O | 100% (active)
65 | CC1CN(c2cc3c(cc2F)c(=O)c(C(=O)O)cn3-c2ccc(F)cc2F)CCN1 (stereo not drawn) | 8.7%
66 | CCCCCCCCCCCCCCCC(=O)OC(C)C | -9.5%
67 | CC(=O)Oc1ccc(C2(c3ccc(OC(C)=O)cc3)Oc3ccccc3NC2=O)cc1 | 91.8% (active)
68 | CC(=O)Nc1ccn(C2COC(COC(=O)c3ccccc3)O2)c(=O)n1 (stereo not drawn) | 54% (active)
69 | CCc1cc(S(=O)(=O)O)c2cc(C(C)C)cccc1-2 | -5.3%
70 | CCCc1ncc(C(=O)O)s1 | -8.2%
71 | CN1C(CSCC(F)(F)F)Nc2cc(Cl)c(S(N)(=O)=O)cc2S1(=O)=O (stereo not drawn) | -2.8%
72 | CCCCCC[C@@H](CCC)C(=O)O | 1.2%
73 | Cc1ccccc1C(=O)Nc1ccc(C(=O)N2CCCC(N(C)C)c3ccccc32)cc1 (stereo not drawn) | 18.9%
74 | Cn1c(=O)c2[nH]c(Br)nc2n(C)c1=O | 2.55%
75 | CN1CC(=O)NC1=N | -24%
76 | C=CCN1CCc2nc(N)sc2CC1 | -5.1%
77 | CO/N=C(\C(=O)O)c1csc(NC(=O)CCl)n1 | 16.2%
78 | Cc1cc(CC(=O)O)c(C)n1-c1ccc(Cl)cc1 | -14.4%
